# Measured values taken from PubChem BioAssay AID2427 (National Center for Advancing Translational Sciences (NCATS), 2010).
# Active and inactive are the calls of the source.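 The calls were made as follows: active = melting temperature shift above 3 C; inconclusive = shift above 1 C but not above 3 C; inactive = the rest.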
# Target: 15-hydroxyprostaglandin dehydrogenase [NAD(+)] (Homo sapiens) (UniProt P15428)
# Assay: Thermal Shift Assay for Inhibitors of HPGD (15-Hydroxyprostaglandin Dehydrogenase)
# Details: Recombinant HPGD thermal shift, SYPRO orange DSF, at 250 µM, stronger effect = higher value
# Protocol: Assay Overview: Human 15-Hydroxyprostaglandin dehydrogenase (HPGD) catalyzes the inactivation of prostaglandin E2, and plays a major role in cancer biology by antagonizing the oncogenic potential of cyclooxygenase type 2 (COX2). Studies to assess the stability of human 15-PGDH in presence of compounds was performed as described (Niesen et al., 2007) with variations. References 1. Myung SJ, Rerko RM, Yan M, Platzer P, Guda K, Dotson A, Lawrence E, Dannenberg AJ, Lovgren AK, Luo G, Pretlow TP, Newman RA, Willis J, Dawson D, Markowitz SD. 15-Hydroxyprostaglandin dehydrogenase is an in vivo suppressor of colon tumorigenesis. Proc Natl Acad Sci U S A. 2006 Aug 8;103(32):12098-102. 2. Yan M, Rerko RM, Platzer P, Dawson D, Willis J, Tong M, Lawrence E, Lutterbaugh J, Lu S, Willson JK, Luo G, Hensold J, Tai HH, Wilson K, Markowitz SD. 15-Hydroxyprostaglandin dehydrogenase, a COX-2 oncogene antagonist, is a TGF-beta-induced suppressor of human gastrointestinal cancers. Proc Natl Acad Sci U S A. 2004 Dec 14;101(50):17468-73. 3. Yang L, Amann JM, Kikuchi T, Porta R, Guix M, Gonzalez A, Park KH, Billheimer D, Arteaga CL, Tai HH, Dubois R, Carbone DP, Johnson DH. Inhibition of Epidermal Growth Factor Receptor Signaling Elevates 15-Hydroxyprostaglandin Dehydrogenase in Non-Small-Cell Lung Cancer. Cancer Res. 2007 Jun 15;67(12):5587-5593. 4. Niesen FH, Berglund H, Vedadi M: The use of differential scanning fluorimetry to detect ligand interactions that promote protein stability. Nature protocols 2007; 2:2212-2221 NIH Chemical Genomics Center [NCGC] Structural Genomics Consortium [SGC]
# HPGD was diluted to a final assay concentration of 1 uM in 100 mM Tris buffer, pH 8.0, containing 0.01% Tween-20 and 1:1000 SYPRO orange dye. The final assay volume is 10 ul, with or without 200 uM of either NAD+ or NADH. Compounds were added 1:5 from appropriate stock solutions in 10% (v/v) DMSO to comprise either 50 or 250 uM final concentrations. Heat denaturation curves were recorded using a RT-PCR instrument (Mx3005p, Agilent) applying a temperature gradient of 2 degree C/min. Analysis of the data was performed using DSF Analysis vers. 2.5 (ftp://ftp.sgc.ox.ac.uk/pub/biophysics) and Prism 5.0 (GraphPad Software, Inc.)
# Chain of 15-hydroxyprostaglandin dehydrogenase [NAD(+)] (Homo sapiens) (P15428 whole entry, looked up): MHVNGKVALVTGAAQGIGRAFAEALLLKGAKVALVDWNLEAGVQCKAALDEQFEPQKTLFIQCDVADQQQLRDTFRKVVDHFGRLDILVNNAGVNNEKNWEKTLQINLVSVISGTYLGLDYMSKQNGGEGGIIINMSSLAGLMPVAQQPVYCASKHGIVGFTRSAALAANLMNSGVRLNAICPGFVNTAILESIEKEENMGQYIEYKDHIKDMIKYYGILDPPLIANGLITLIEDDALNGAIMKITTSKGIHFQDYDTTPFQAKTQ
row,Structure (SMILES),thermal shift (delta Tm)
1,O=c1[nH]c(SCc2ccccc2Cl)nc2c1CCC2,9.2 C (active)
2,COc1ccc(OC)c(C(=O)c2ccc(C(=O)N3CCCCC3)cc2)c1,3 C (active)

# Same assay, conditions: Recombinant HPGD thermal shift, SYPRO orange DSF, measured here: delta Tm with NADH cofactor, at 250 µM, stronger effect = higher value
row,Structure (SMILES),thermal shift (delta Tm) [C]
1,O=c1[nH]c(SCc2ccccc2Cl)nc2c1CCC2,1.6
2,COc1ccc(OC)c(C(=O)c2ccc(C(=O)N3CCCCC3)cc2)c1,6.6
